Bioassay records from PubChem BioAssay.
NIH3T3 tox: Cytotoxic Profiling in NIH 3T3 Cell Line of Diverse Libraries Using Quantitative High-Throughput Screening. NIH 3T3 viability, CellTiter-Glo ATP luminescence, 48-72 h. 94,000 tested, 4.3% active. Potency, µM (top dose mostly 96.7 µM), most hits filed as inhibitors; further: nearly all actives have a fitted effect of over 55% in size
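Cytotoxicity was measured by CellTiter-Glo ATP luminescence after 48 or 72 h compound exposure at 37 °C. Mouse NIH 3T3 fibroblasts were seeded at 400 cells/well and dosed by 23 nL pin transfer.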
hNpr1 antagonist: Natriuretic polypeptide receptor (hNpr1) antagonism - Primary qHTS; Atrial natriuretic peptide receptor 1 (Homo sapiens), P16066; HEK293 hNpr1 GloSensor cGMP, ANP-stimulated luminescence; Potency, µM (highest dose often 46.3 µM), hits mostly inhibitors; 76,000 tested, 1.6% active; calls by dose curve; further: nearly all actives have a fitted effect of over 60% in size
Target sequence (P16066 whole entry, looked up): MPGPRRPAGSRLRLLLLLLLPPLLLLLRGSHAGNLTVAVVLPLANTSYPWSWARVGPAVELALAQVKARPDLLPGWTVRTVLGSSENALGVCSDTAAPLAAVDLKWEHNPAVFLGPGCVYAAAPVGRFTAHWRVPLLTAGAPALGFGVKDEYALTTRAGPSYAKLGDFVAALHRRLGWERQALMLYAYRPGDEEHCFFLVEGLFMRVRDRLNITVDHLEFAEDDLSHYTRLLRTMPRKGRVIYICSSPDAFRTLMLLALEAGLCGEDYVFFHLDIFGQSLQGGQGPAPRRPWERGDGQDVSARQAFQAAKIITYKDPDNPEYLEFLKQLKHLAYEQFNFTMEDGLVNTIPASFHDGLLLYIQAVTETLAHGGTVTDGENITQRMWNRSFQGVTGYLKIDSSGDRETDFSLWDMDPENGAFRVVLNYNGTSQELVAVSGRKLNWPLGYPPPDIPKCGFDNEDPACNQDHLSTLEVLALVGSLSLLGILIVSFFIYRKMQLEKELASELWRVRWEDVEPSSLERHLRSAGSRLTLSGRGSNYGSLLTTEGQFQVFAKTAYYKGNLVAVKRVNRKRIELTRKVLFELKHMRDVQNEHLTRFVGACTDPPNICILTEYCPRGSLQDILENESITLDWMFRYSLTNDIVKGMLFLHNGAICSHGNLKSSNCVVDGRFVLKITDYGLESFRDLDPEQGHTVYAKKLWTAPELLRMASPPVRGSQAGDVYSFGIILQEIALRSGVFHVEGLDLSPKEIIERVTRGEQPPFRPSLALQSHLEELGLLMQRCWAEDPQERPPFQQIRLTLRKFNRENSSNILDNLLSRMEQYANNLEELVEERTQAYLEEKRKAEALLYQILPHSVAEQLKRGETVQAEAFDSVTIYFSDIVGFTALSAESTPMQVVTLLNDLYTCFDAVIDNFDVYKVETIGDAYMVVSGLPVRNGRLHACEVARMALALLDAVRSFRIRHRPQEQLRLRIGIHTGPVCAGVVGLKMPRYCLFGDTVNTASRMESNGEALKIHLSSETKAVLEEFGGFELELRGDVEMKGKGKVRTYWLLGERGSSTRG
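Compound pre-incubated 30 min at room temperature on GloSensor-loaded HEK293 cells stably carrying hNpr1 and the pGS-40F cGMP biosensor. Stimulation uses hNppA at 0.1 nM final; luminescence is taken at baseline and 20 min post-agonist.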
Luciferase inh: Firefly luciferase inhibition profiling of diverse chemical library using quantitative high-throughput screening; Luciferin 4-monooxygenase (Photinus pyralis), P08659; purified P. pyralis luciferase, luminescence, biochemical; Potency, µM (top dose mostly 115 µM), most hits filed as inhibitors; 76,000 tested, 2.5% active; AID 1347043, 2019; further: nearly all actives have a fitted effect of over 65% in size
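Inhibitors were tested against purified firefly luciferase in a biochemical, low-substrate format (both substrates at 10uM) and luminescence measured with a CCD imager.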
HEK293 tox: Cytotoxic Profiling in HEK 293 Cell Line of Diverse Libraries Using Quantitative High-Throughput Screening; HEK 293 viability, ATP luminescence (CellTiter-Glo), 48-72 h; Potency, µM (series often up to 115 µM), most hits filed as inhibitors; 94,000 tested, 6.6% active; further: nearly all actives have a fitted effect of over 60% in size
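HEK 293 seeded at 250 cells/well receive compound via pintool. After 48 or 72 hr at 37 degree Celsius, 5% CO2 and 95% humidity, CellTiter-Glo is dispensed and luminescence read following 10 min at room temperature.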
Of the large screens only hits and unclear results are named; the others gave an inactive call. This is a sample that favours compounds with a hit; in the whole collection about 11% have one here. Unless noted, the call rests on the fitted dose curve; in most records, active means well fitted curve in the direction sought with a large enough effect; inconclusive means small, poorly fitted or top-dose-only effect, or another doubt; inactive means no such curve, though single readings can be large; an effect the other way counts as inactive or inconclusive.

CC1Oc2ccc(NC(=O)c3ccc(F)cc3)cc2CN(Cc2ccccc2Cl)C1=O (stereo not given)	NIH3T3 tox inconclusive, HEK293 tox inconclusive
COCCn1c(C)cnc1CC1CCCN(S(=O)(=O)c2ccccc2)C1 (stereo not given)	HEK293 tox inconclusive (no result: hNpr1 antagonist, Luciferase inh)
NC(=O)c1cccc2[nH]c([C@H]3CCN(Cc4cccc(Cl)c4)C3)nc12	NIH3T3 tox inconclusive, hNpr1 antagonist inconclusive, HEK293 tox 56.2µM
O=C(Cc1ccccn1)N1CCCC2(CNc3ncccc3[S+](=O)([O-])N2)C1 (stereo not given)	HEK293 tox inconclusive (no result: hNpr1 antagonist, Luciferase inh)
Cc1ccc(NC(=O)c2ccc3nc(-c4cccc(C)n4)oc3c2)cc1	HEK293 tox inconclusive (no result: hNpr1 antagonist, Luciferase inh)
COCC(=O)N1CCCC(c2nn(-c3cccc(Cl)c3)c(=O)[nH]2)C1 (stereo not given)	none
O=C(c1ccc(C(F)(F)F)cc1)N1CCCC1C(=O)N1CCCC1c1nc2ccncc2[nH]1 (stereo not given)	none (no result: hNpr1 antagonist, Luciferase inh)
CC(=O)N1CCN(C(=O)C2CCCCN2Cc2ccc(-c3ccsc3)cc2)CC1 (stereo not given)	none (no result: hNpr1 antagonist, Luciferase inh)
COc1cccc(CN2CCc3c(cc(C(=O)Nc4cccc(C)c4C)n3C)C2)c1	NIH3T3 tox inconclusive, Luciferase inh 22.4µM, HEK293 tox 39.8µM
O=C(N1CCN(Cc2ccccc2)CC(O)C1)C1(c2ccccc2F)CC1 (stereo not given)	none
Cn1ncc2c(C(=O)N3CCN(Cc4ccccc4)CC3)cc(-c3ccc(Cl)cc3)nc21	NIH3T3 tox inconclusive, HEK293 tox 40µM (no result: hNpr1 antagonist, Luciferase inh)
CCc1ccc(NC(=O)Cn2c(N(C)Cc3ccccc3)nc(C)cc2=O)cc1	NIH3T3 tox inconclusive, hNpr1 antagonist inconclusive, HEK293 tox 35µM
CN1CCC2(C1)CN(Cc1ccccc1)c1ccc(C(=O)NCCOc3ccccc3)cc12 (stereo not given)	NIH3T3 tox inconclusive, HEK293 tox 31.6µM
Cn1ccnc1CN1C(=O)CO[C@H]2CN(CCCc3ccccc3)C[C@H]21	NIH3T3 tox 112µM, HEK293 tox inconclusive
NCc1cccc(-c2ccc(OC(F)(F)F)cc2)c1	NIH3T3 tox 32µM, HEK293 tox 40µM (no result: hNpr1 antagonist, Luciferase inh)
COc1cccc([S+](=O)([O-])N2CCCC2C(=O)N2CCC(N3CCCC3=O)CC2)c1 (stereo not given)	none (no result: hNpr1 antagonist, Luciferase inh)
COc1ccc(CN2CC(C)(NC(C)=O)C2)c2ccccc12	HEK293 tox inconclusive
COc1cc(OC)cc(C(=O)NCCn2ccn3nc(-c4cccc(OC)c4)cc3c2=O)c1	Luciferase inh 17.8µM
O=C(Cc1c[nH]c2ncc(-c3cn[nH]c3)cc12)NCc1cccnc1	NIH3T3 tox inconclusive
O=C(Nc1ccccc1)c1nc2c(o1)CCN(Cc1ccc(F)c(Cl)c1)CC2	NIH3T3 tox inconclusive, hNpr1 antagonist 3.98µM, Luciferase inh 8.91µM, HEK293 tox inconclusive
O=C(NCc1ccccc1F)C1CCCCN1Cc1ccc(-c2ccsc2)cc1 (stereo not given)	NIH3T3 tox 31.6µM, HEK293 tox inconclusive (no result: hNpr1 antagonist, Luciferase inh)
Cn1ncc2c(C(=O)N3CCN(Cc4ccccc4)CC3)cc(-c3ccccc3F)nc21	NIH3T3 tox inconclusive, HEK293 tox 40µM (no result: hNpr1 antagonist, Luciferase inh)
O=C(c1ccsc1)N1CCCn2cc(-c3ccccc3F)nc21	Luciferase inh 35µM
CC(=O)Nc1ccccc1-c1nccc2c(=O)cc(N(C)c3ccccc3)oc12	NIH3T3 tox inconclusive
COc1ccccc1CNC[C@@H]1C=C(C)[C@H](Cc2nc3c(C)cccc3[nH]2)C[C@H]1C(C)C	NIH3T3 tox 25µM, hNpr1 antagonist inconclusive, HEK293 tox inconclusive
CCC1Oc2ccc(NC(=O)c3ccc(OC)c(OC)c3)cc2CN(Cc2ccc(Cl)cc2)C1=O (stereo not given)	HEK293 tox inconclusive
COCCN1CCC(C(=O)Nc2ccc(Oc3ccccc3F)cc2)CC1	NIH3T3 tox inconclusive, HEK293 tox 50.1µM
COc1ccccc1-c1ccc(CN2CCC(N[S+](=O)([O-])c3c(C)noc3C)C2)cc1 (stereo not given)	NIH3T3 tox inconclusive, HEK293 tox 45µM (no result: hNpr1 antagonist, Luciferase inh)
Cc1cn2nc(C(=O)N3CCC(C)CC3)cc2c(N(C)Cc2ccccc2)n1	NIH3T3 tox 35.5µM, HEK293 tox inconclusive
